TTR transcr act – activators of transthyretin transcription. AID 1117267. actives 1.3% (n = 92,000). activation, % at 16.7 µM. SH-SY5Y TTR promoter Gaussia luciferase, luminescence; 100% = recombinant luciferase protein wells;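 active means activation above the mean of all tested compounds plus 3 SD, cut at about 9.5% in these data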;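 further: cells exposed to compounds for one day before reading; 0% = median of all test compound wells on the plate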
HuH7 TTR inh – counter-screen for TTR activators: TTR transcription inhibitors in HuH7 cells. AID 1117279. HuH7 TTR promoter-Gaussia luciferase reporter, luminescence. actives 4% (n = 1,100). inhibition, % at 16.7 µM. shares compounds with TTR transcr act;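 active means average inhibition above the solvent-only control wells' mean plus 3 SD, cut at about 15% in these data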;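 further: 0% = cells with DMSO only and 100% = cells with inhibitor control FD; inhibitors lower well luminescence so higher value means more inhibition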
TTR act confirm – confirmation of human transthyretin transcription activators | SHSY5Y TTR promoter Gaussia luciferase, luminescence; 100% = purified Lucia enzyme wells, no cells | shares compounds with TTR transcr act | activation, % at 16.7 µM | 1,100 tested, under 10 active | AID 1117280;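 active means mean activation above a set limit taken from the earlier primary screen, cut at about 11% in these data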;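 further: 0% = DMSO-treated cells and 100% = recombinant Lucia luciferase without cells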
An asterisk follows results filed as active. This is one part of a sample in which hits are shown more often than they occur.

SMILES	TTR transcr act	others
O=C(O)CCc1ccccc1OC(=O)c1ccccc1	0.5
COc1ccc(Cl)cc1NC(=O)c1[nH]nc(OC)c1[N+](=O)[O-]	-2.3
Nn1c(SCC(=O)Nc2ccc3c(c2)OCO3)nncc1=O	-2.4
COC(=O)[C@@]12CCCCC=C1N(CCc1ccc(Cl)cc1)C(=O)[C@H]2CC(=O)NCC12CC3CC(CC(C3)C1)C2	-1.2
COC(=O)[C@@H](CC(C)C)CP(=O)(OC)[C@@H](C)NC(=O)OCc1ccccc1 (some centres undefined)	0.0
CCCC/C=C1/[C@@H](CC)N(Cc2ccc(OC)cc2OC)C2=N[C@H](c3ccccc3)CC(=O)N21	1.7
COc1ccc(NC(=O)Cn2c(=O)n(CC3CCCO3)c(=O)c3cc(OC)c(OC)cc32)c(OC)c1 (centres undefined)	-0.4
O=S(=O)(Nc1cccc2ccccc12)c1cccc2nonc12	-0.9
S=C(c1nc2ccccc2[nH]1)N1CCOCC1	10.0*
Cn1c(SCc2nc3ccccc3s2)nnc1-c1cccs1	-4.2
COc1ccc(CCNC(=O)c2ccc(OC)c(OC)c2)cc1OC	2.5
COC(=O)Cn1cc(C(=O)OC)c2ccccc21	-1.0
Cc1cc(C(=O)O)c(C)o1	0.6
COC(=O)C1CN(CC(C)C)CCS(=O)(=O)N1Cc1cccc(Cl)c1 (centres undefined)	1.5
NC(=O)C12NC(Cc3ccccc31)c1ccccc12 (centres undefined)	0.0
CN(C)c1ccc(C(=O)OCC(=O)N2CCCC2)cc1	13.0*	HuH7 TTR inh=-14.7;TTR act confirm=-0.5
CN(CCc1ccccc1)C(=O)c1cccc(NC(=O)Cc2cccc(NC(=O)C3CCN(C(=O)C4CCCC4)CC3)c2)c1	-0.2
CCCCCCCCN1C(=O)[C@@H](CC(=O)N2CCCC2)C[C@@]2(C(=O)OC)C1=C[C@H](C(C)C)O[C@@H]2C1CC1	-1.8
O=C(NCC(c1ccccc1)c1ccccc1)[C@H](Cc1c[nH]c2ccccc12)NC1(C(=O)NC2CCCCC2)CCCCCC1	-0.7
COC(=O)[C@@H]1[C@H](O[Si](C)(C)C(C)(C)C)[C@H]2O[C@H]2C[C@H]1S(=O)(=O)c1ccccc1	-1.0
COC(=O)[C@]12C[C@H](CC(=O)NCc3cccc(C(F)(F)F)c3)C(=O)N(Cc3ccc(Cl)cc3Cl)C1=C[C@H](C(C)C)O[C@@H]2C1CC1	0.0
CCOC(=O)[C@@H]1CSCCS(=O)(=O)N1C(=O)[C@H](CC(C)C)NC(=O)OC(C)(C)C	0.8
CC(/C=N/NC(=O)c1nnn(-c2nonc2N)c1C(C)C)=C\c1ccco1	2.5
CCCCCCCCN1C(=O)[C@@H](CC(=O)N2CCC(c3ccccc3)CC2)C[C@@]2(C(=O)OC)C1=C[C@H](C(C)C)O[C@@H]2C1CC1	3.5
Cc1ccc(C(C(=O)NC2CCCC2)N(Cc2cccnc2)C(=O)c2snc(C(N)=O)c2N)o1 (centres undefined)	-0.5
SMILES	TTR transcr act	others
O=C(Nc1cc(S(=O)(=O)N2CCOCC2)ccc1N1CCCC1)c1cc2c(s1)CCCC2	0.3
Cc1ccc(NC(=O)CCn2ccc([N+](=O)[O-])n2)nc1	29.5*	HuH7 TTR inh=8.1;TTR act confirm=0.6
C[C@@H]1N[C@H]2N(C1=O)c1ccccc1[C@@]21C[C@@H]2C(=O)N[C@](C)(O1)c1nc3ccccc3c(=O)n12	5.8
Cc1cc2c(s1)c1cnn(Cc3cc(F)c(F)cc3F)c(=O)c1n2C	-1.6
CCCCN1CC[C@H](C)Oc2cc(Br)ccc2S1(=O)=O	7.5
COc1ccc2nc3c(c(-c4ccccc4)c2c1)CCC3	-4.4
CC(C)C[C@H](NC1(C(=O)NCCc2c[nH]c3ccccc23)CCC1)C(=O)NCCCc1ccccc1	-1.5
COC(=O)[C@]12C[C@H](CC(=O)N3CCSCC3)C(=O)N(Cc3ccco3)C1=C[C@H](COCc1ccccc1)O[C@@H]2C	-0.7
COc1ccc(-c2c3c(nc4sc5c(=O)[nH]c(C)nc5c24)CCC3)cc1	16.3*	HuH7 TTR inh=-5.7;TTR act confirm=-0.6
CCNC(=O)Nc1ccc2c(c1)C(=O)N(C)[C@H]1CC[C@@H](CC(=O)NCCN3CCCC3)O[C@@H]1CO2	1.9
O=C(NCc1cccc(Cl)c1)NC(=O)c1csc([N+](=O)[O-])c1	11.9*	HuH7 TTR inh=-8.5;TTR act confirm=-0.3
COC(=O)[C@]12C[C@H](CC(=O)NCCCCc3ccccc3)C(=O)N(Cc3ccco3)C1=C[C@H](C1CCCC1)O[C@@H]2C	1.5
Cc1noc(C)c1COc1cccc(C(=O)OCCOc2ccc(F)cc2)c1	11.5*	HuH7 TTR inh=-7.5;TTR act confirm=0.6
COc1ccc(OC)c(CN2C(=O)CN(S(C)(=O)=O)CC2(C)c2nnnn2C2CCCC2)c1 (centres undefined)	0.1
C[C@@H]1CCCCO[C@@H](CN(C)Cc2ccc(C(=O)O)cc2)[C@@H](C)CN([C@H](C)CO)C(=O)c2cc(NS(C)(=O)=O)ccc2O1	-0.5
COC(=O)CCCc1nc2ccccc2s1	-4.3
COc1ccc(N(C(C)C(=O)NN=C2CCCCCCC2)S(C)(=O)=O)cc1 (centres undefined)	14.8*	HuH7 TTR inh=-8.6;TTR act confirm=-0.9
CCCCOCCCNC(=O)C[C@H]1C[C@@]2(C(=O)OC)C(=C[C@H](C3CCCC3)O[C@@H]2C)N(Cc2cccc3ccccc23)C1=O	-1.1
CCCCCCCCN1C(=O)[C@@H](CC(=O)N2CCOCC2)C[C@@]2(C(=O)OC)C1=C[C@H](C(C)C)O[C@@H]2C1CC1	-0.4
Cc1cccc(N(Cc2cc3cc(C)ccc3[nH]c2=O)C(=O)c2cccs2)c1	-1.6
Cc1cccc(-n2c(SCC(=O)N3CCN(c4ccccn4)CC3)nnc2N2CCOCC2)c1	0.1
COC(=O)[C@]12CCCCC=C1N(Cc1ccc(OC)cc1)C(=O)[C@@H]2CC(=O)N1CCCCC1	-0.2
COc1ccc(Cl)cc1NC(=O)CCCn1c(=O)c2cccn2c2cccnc21	0.3
O=C(N/N=C/c1cccnc1)c1ccc2c(c1)OCCO2	17.6*	HuH7 TTR inh=2.4;TTR act confirm=0.5
CC(C)CNC(=O)COCc1cc(-c2ccc3c(c2)OCO3)on1	11.7*	HuH7 TTR inh=-1.9;TTR act confirm=1.3
SMILES	TTR transcr act	others
Cc1ccc(-n2c(CSc3nc(C)cc(C)n3)n[nH]c2=S)cc1	26.2*	HuH7 TTR inh=-3.1;TTR act confirm=-0.6
CC1=C(C(=O)N2CCOCC2)CC(CC(=O)NCCc2ccccn2)C(=O)N1CCC1=CCCCC1 (centres undefined)	-1.1
c1csc(CNc2ncnc3ccc(-c4ccc5c(c4)OCO5)cc23)n1	-2.0
CCOC(=O)c1cnc(-c2ccccc2)nc1N1CCOCC1	-1.4
O=C(O)CSC(=S)N1CCCC1	10.4*	HuH7 TTR inh=-4.7;TTR act confirm=-0.3
Cc1ccccc1CN1CCCCC(NC(=O)Nc2cccc([N+](=O)[O-])c2)C1=O (centres undefined)	-3.7
CC(C)N1CCc2c(sc(NC(=O)C(F)(F)F)c2-c2nc3ccccc3s2)C1	-0.1
Cc1ccc(C(=O)CCC(=O)NN2C(=O)NC3(CCCCC3)C2=O)cc1	-1.8
Cc1ccc(CN2CCCCC(NC(=O)Cc3cccs3)C2=O)cc1 (centres undefined)	-1.3
COc1cc2cc(CN(CCO)C(=O)c3cccs3)c(=O)[nH]c2cc1OC	32.6*	HuH7 TTR inh=-10.9;TTR act confirm=0.2
COc1cc2cc(CN(CCc3cccc(C)c3)C(=S)NCCCN(C)C)c(=O)[nH]c2cc1OC	-1.5
Cn1c(SCC(=O)N2CCCCCC2)nnc1-c1ccco1	1.5
CNC(=O)CN(Cc1ccccc1)S(=O)(=O)c1ccccc1	1.6
O=C(OCc1ccccc1)c1cn(-c2ccccc2)nc1-c1ccncc1	17.8*	HuH7 TTR inh=-10.3;TTR act confirm=-1.1
COC(=O)[C@]12C[C@H](CC(=O)NCCC(C)C)C(=O)N(Cc3ccc(Cl)cc3Cl)C1=C[C@H](C1CCCC1)O[C@@H]2C	-0.2
Cc1cc(C)n2nc(C(=O)OCC(=O)Nc3ccc4c(c3)OC(F)(F)O4)nc2n1	-1.1
CCN1CCCC(NC(=O)c2scc3c2CCCC3)C1 (centres undefined)	-0.5
